# Screening results (PubChem BioAssay)
# PLC-gamma1 inh: inhibitors of human phospholipase C gamma1 | P19174 | purified PLC-gamma1, fluorogenic substrate, fluorescence | inhibition, % at 12.2 µM | 0.84% of 370,000 active; in the data active = inhibition above about 9.5%
# Target sequence (P19174 whole entry, looked up): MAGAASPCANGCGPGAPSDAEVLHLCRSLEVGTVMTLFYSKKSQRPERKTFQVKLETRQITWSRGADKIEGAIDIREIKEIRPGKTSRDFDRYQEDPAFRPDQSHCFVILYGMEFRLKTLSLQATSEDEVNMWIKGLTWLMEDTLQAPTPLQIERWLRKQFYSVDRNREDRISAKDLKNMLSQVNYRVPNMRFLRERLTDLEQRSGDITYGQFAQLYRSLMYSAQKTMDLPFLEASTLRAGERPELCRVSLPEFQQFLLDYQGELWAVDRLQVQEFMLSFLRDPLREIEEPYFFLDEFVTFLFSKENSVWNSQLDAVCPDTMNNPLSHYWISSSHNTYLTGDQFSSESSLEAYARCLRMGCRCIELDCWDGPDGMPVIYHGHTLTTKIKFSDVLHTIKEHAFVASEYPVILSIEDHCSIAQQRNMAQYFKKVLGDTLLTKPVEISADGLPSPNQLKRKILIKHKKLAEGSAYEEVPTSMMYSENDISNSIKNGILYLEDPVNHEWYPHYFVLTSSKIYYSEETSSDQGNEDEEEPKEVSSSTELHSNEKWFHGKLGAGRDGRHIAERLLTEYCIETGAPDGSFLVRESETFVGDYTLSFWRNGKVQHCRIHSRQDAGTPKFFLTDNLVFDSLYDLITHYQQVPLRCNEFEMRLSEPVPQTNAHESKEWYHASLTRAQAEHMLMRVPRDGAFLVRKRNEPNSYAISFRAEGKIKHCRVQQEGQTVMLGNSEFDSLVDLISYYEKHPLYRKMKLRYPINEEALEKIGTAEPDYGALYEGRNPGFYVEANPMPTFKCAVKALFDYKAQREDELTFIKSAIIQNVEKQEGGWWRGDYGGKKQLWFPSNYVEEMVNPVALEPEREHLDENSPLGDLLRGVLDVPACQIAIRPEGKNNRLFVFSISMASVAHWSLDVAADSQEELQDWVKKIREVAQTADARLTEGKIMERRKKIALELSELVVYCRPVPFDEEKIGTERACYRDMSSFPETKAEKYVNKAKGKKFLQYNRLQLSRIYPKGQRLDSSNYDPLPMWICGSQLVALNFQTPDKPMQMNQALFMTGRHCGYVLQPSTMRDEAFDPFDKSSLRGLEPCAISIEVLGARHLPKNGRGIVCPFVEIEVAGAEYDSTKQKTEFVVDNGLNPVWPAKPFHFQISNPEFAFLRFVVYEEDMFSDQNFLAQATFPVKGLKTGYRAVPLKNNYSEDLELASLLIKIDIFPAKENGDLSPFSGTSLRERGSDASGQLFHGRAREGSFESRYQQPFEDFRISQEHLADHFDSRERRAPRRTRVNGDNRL
# MsrA inhibitor: inhibits bovine methionine sulfoxide reductase A. purified bovine MsrA, absorbance read-out. inhibition, % at 15.5 µM. 0.75% of 360,000 active. AID 651718; in the data active = inhibition above about 4.5%;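 also: 0% = vehicle wells with enzyme and 100% = reference inhibitor wells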
# MsrA act: activators of bovine methionine sulfoxide reductase A; purified bovine MsrA, absorbance read-out; activation, % at 10.6 µM; 0.3% of 360,000 active; AID 602163; in the data active = activation above about 7.5%;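 also: 0% = vehicle and 100% = reference activator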
# PLCb3 inh: inhibitors of human phospholipase C beta3. Q01970. AID 720704. inhibition, % at 12.2 µM. 0.18% of 370,000 active. Purified PLC-beta3, fluorogenic substrate, fluorescence;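 also: 0% = median of compound wells on plate and 100% = full blocker control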
# PLCg1 ctr: inhibits human PLC-gamma1 in PLC-beta3 counter-screen; shares compounds with PLC-gamma1 inh; purified PLC-gamma1, fluorogenic substrate, fluorescence; inhibition, % at 12.3 µM; 3.1% of 3,300 active; AID 743258; in the data active = inhibition above about 9.5%
# PLCb3 confirm: confirmation of human PLC-beta3 inhibitors | purified PLC-beta3, fluorogenic substrate fluorescence | shares compounds with PLC-gamma1 inh | inhibition, % at 12.3 µM | 1% of 3,300 active
# The depositor's hits bear a star; i = inactive; . = no result shown. Rows were chosen to be rich in hits. Some 1.9% of all compounds tested hit in one or more screens of this group. Rule as the data show it, unless noted: active = inhibition above about 11%; inactive = the rest.
SMILES,PLC-gamma1 inh,MsrA inhibitor,MsrA act,PLCb3 inh,PLCg1 ctr,PLCb3 confirm
O=C1[C@@H](Oc2ccccc2)[C@@H](c2ccncc2)N1c1ccncc1,-13,-1,-1,-1,.,.
O=C(NC1=C(Nc2ccc(Cl)cc2)C(=O)c2ccccc2C1=O)c1ccccc1,5,1,-2,5,.,.
COc1cc([N+](=O)[O-])ccc1NC(=O)CC1SC(=Nc2ccc(F)cc2)N(CCC2=CCCCC2)C1=O (stereo unspecified),2,0,-3,1,.,.
CC1CCN(C(=O)COC(=O)COc2ccccc2C#N)CC1,1,0,-6,-3,.,.
O=C(CCN1CCN(c2ccccc2F)CC1)Nc1ccccc1F,11*,1,-5,6,-3,-1
COc1ccc(-c2ccc(N3C(c4cc(OC)cc(OC)c4)=Cc4ccc(OC)cc4C3CC(C)=O)cc2)cc1 (stereo unspecified),-58,2,-2,-90,.,.
N#Cc1ccc(Cn2ccc3ccc(-c4ccc5ccn(Cc6ccccc6)c5c4)cc32)cc1,-64,.,.,-88,.,.
CC(C)CCNC(=O)Cn1c(=O)oc2cc(S(=O)(=O)N3CCc4ccccc43)ccc21,4,1,1,12*,-4,-1
O=C(NCc1ccccc1)[C@@H]1CCCN1C(=O)[C@H]1CCCN1C(=O)c1ccc(Cl)c(Cl)c1,0,0,.,3,.,.
O=C(Cn1c(=O)oc2cc(S(=O)(=O)N3CCc4ccccc43)ccc21)NC1CCCC1,0,0,-1,2,.,.
CN(C)c1cc(-c2ccc(Cl)cc2Cl)oc(=O)c1Cl,1,0,-3,-7,.,.
CN[C@H]1C[C@H]2c3[nH]c4cccc(-c5ccccc5)c4c3CCN2C[C@H]1[C@H](C)O,-194,.,.,-217,.,.
c1ccc(-c2ccccc2C2Cc3nnccc3CN2)cc1 (stereo unspecified),-1,0,.,-5,.,.
C=CC[C@H](CC(=O)N(CCO)Cc1ccccc1)C(=O)N[C@@H](COC(=O)[C@@H](CC=C)CC(=O)OC(C)(C)C)Cc1c[nH]c2ccccc12,6,1,1,12*,-10,-3
Cc1cc(C)nc(SCc2nnc(SCC(=O)Nc3c(C)cccc3C)o2)n1,11*,0,0,8,-6,-2
CCOC(=O)c1c(CC(C)C)csc1NC(=O)CCl,6,0,-1,11*,-3,-6
Cc1ccc(OCC(=O)OCc2c(C)noc2C)cc1C,15*,-1,-3,0,-3,0
Cc1ccc(N(C)S(=O)(=O)c2cccc(C(=O)N3CCN(Cc4ccccc4)CC3)c2)cc1,11*,1,-12,-4,2,2
Cc1ccc(NC(=O)CCOc2ccccc2)c(C)c1,.,.,-5,.,.,.
NC(N)=N/N=C/c1ccc(OCc2ccccc2)c(OCc2ccccc2)c1,12*,0,-4,-4,4,4
COCCNC(=S)N1C[C@H]2CON(C)[C@H]2C[C@H]1c1ccccc1Br,9.7*,0,.,6,-2,1
COc1ccc(C2CC(=O)C(c3ccc(C(C)=O)cc3)=CN2Cc2ccccc2)cc1 (stereo unspecified),-288,1,.,-394,.,.
Cc1ccc(S(=O)(=O)N2CC3=C(c4ccccc4)CC4(C)C(=O)C(C)(C)CC4=C3C2)cc1 (stereo unspecified),-8,0,.,-11,.,.
Clc1ccc(CNCC2CCCO2)cc1 (stereo unspecified),-1,0,-1,-5,.,.
CCCCOc1ccc(Br)cc1CSC(=N)N,10*,0,-2,-2,-2,0
SMILES,PLC-gamma1 inh,MsrA inhibitor,MsrA act,PLCb3 inh,PLCg1 ctr,PLCb3 confirm
COc1cc(Cn2c3ccc(NC(=O)NCCc4ccccc4)cc3c(=O)n2C)ccc1F,-459,1,-3,i,.,.
O=C(NCc1cccs1)C1CCC(CNS(=O)(=O)c2ccccc2)CC1 (stereo unspecified),12*,1,-5,5,4,5
C[C@H](CO)N1C[C@H](C)[C@@H](CN(C)S(=O)(=O)c2ccc3c(c2)OCCCO3)OCc2cn(nn2)CCCC1=O,9.5*,1,-1,4,-3,-2
Cc1ccc(C)c(SCC(=O)NC2CCS(=O)(=O)C2)c1 (stereo unspecified),-2,-1,2,-3,.,.
COCCN1C(=O)CCC1(C)c1nnnn1-c1ccc2c(c1)OCCO2 (stereo unspecified),2,0,0,1,.,.
CC(C)(C)C1CCC(=O)N(CCSc2ccccc2)CC1 (stereo unspecified),13*,1,-4,6,-6,0
CCOC1=C2CN(S(=O)(=O)c3ccc(C)cc3)[C@H](c3ccccc3)C[C@@H]2N(S(=O)(=O)c2ccc(C)cc2)[C@H](c2ccccc2)C1,1,0,-2,-2,.,.
CC(C)(C)C1CCC(=O)N(CCC#N)CC1 (stereo unspecified),11*,1,-1,7,-4,0
CCOC(=O)c1c(C)nc(C)c(C(=O)OCC)c1-c1ccc(Br)cc1,12*,1,-6,6,-5,-2
CCN1CCCCC(NC(=O)Cc2ccccc2)C1=O (stereo unspecified),-1,.,.,2,.,.
O=C(COC(=O)c1ccc(O)cc1O)NC12CC3CC(CC(C3)C1)C2,7,1,-1,-1,.,.
CCOC(=O)C1NC(=O)CC1c1ccccc1 (stereo unspecified),11*,1,-3,8,7,3
CCOC(=O)c1ccc(NC(=O)N2CCN(S(C)(=O)=O)CC2)cc1,12*,1,-13,4,-7,-3
COc1ccc(CN2CCNC(=O)C2CC(=O)N(C)C2CCOCC2)cc1OC (stereo unspecified),-7,-1,-2,-6,.,.
Cc1cccc(C)c1OCC(=O)N[C@@H](Cc1ccccc1)[C@@H](O)C[C@H](Cc1ccccc1)NC(=O)[C@H](C(C)C)N1CCCNC1=O,8,.,.,4,.,.
O=C(NCC(c1ccccc1)c1ccccc1)[C@H](Cc1ccccc1)NC1(C(=O)NC2CCCCC2)CCOCC1,14*,.,.,3,2,5
COc1ccc(C(CNC(=O)c2cc3ccccc3o2)N2CCCC2)cc1 (stereo unspecified),11*,0,0,-12,-8,-4
CN(C)C(=O)OCC1COc2ccccc2O1 (stereo unspecified),9.9*,0,-2,-1,-5,-1
COc1ccc(N2C(=O)C3C4C=CC(c5ccccc5)(C3C2=O)C2C(=O)N(c3ccc(OC)cc3)C(=O)C42)cc1 (stereo unspecified),-2,-1,-10,0,.,.
O=C(NNC(=O)c1ccncc1)Nc1ccccc1,0,-1,-2,-2,.,.
